Source: PubChem BioAssay
ALDH1A1 inh: blocks purified human ALDH1A1 activity. hit rate 7.3% among 220,000. Purified ALDH1A1, NADH fluorescence, propionaldehyde substrate. Potency, µM (doses to about 75.3 µM), inactives show top-dose activity, negative = inhibition, usual class: inhibitors; active = well fitted inhibition curve with a large enough effect, not every such curve was filed as active; inconclusive = small, poorly fitted or top-dose-only effect, or another doubt; inactive = no such curve, though single readings can be large or run the other way;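 note: potency is the fitted concentration of half-maximal effect; plate controls were no enzyme wells and a reference inhibitor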
PNC assembly inh: blocks assembly of the perinucleolar compartment; PC3M PTB-GFP, PNC prevalence imaging, 16 h; hits give low values; activity change (PNC), negative = inhibition, % at 10 µM; hit rate 3.1% among 140,000;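 active = readout at or below -70, meaning at least 70% loss of cells showing the perinucleolar compartment, a nuclear body marking cancer cells; inconclusive = readout between -30 and a set limit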;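 note: plate controls were DMSO wells for no effect and camptothecin positive control wells for full effect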
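Compounds are pinned in duplicate onto adhered PC3M cells stably expressing GFP-tagged PTB and incubated 16 h at 37 C. Cells are then fixed, nuclei stained with Hoechst, and PNC-positive cells counted.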
IMPase Li inh: cell-permeable IMPase inhibitors with lithium potentiation | Potency, µM (doses to about 59.4 µM), without a hit: top-dose activity, negative = IMPase inhibition, most hits filed as inhibitors | CHO-M1 cells, IP1 TR-FRET (IP-One), carbachol + lithium | hit rate 0.35% among 210,000 | AID 1457;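 note: IP1 builds up when IMPase is blocked and the TR-FRET signal falls; potency is the fitted concentration of half-maximal effect; plate controls were basal vehicle for no effect and high inhibitor control for full effect; nearly all actives have a fitted effect of over 50% in size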
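Test compounds were applied to CHO-M1 cells previously cultured for 16–30 h at 2000 per well. A small lithium amount accompanied them; after 30 min at 37C, IP1 was quantified by TR-FRET.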
12-hLO inh: blocks human 12-lipoxygenase activity; Potency, µM (titrated, usually from 57.1 µM), without a hit: top-dose activity change, negative = inhibition, most hits filed as inhibitors; hit rate 0.12% among 150,000; AID 1452; P18054; purified 12-hLO, xylenol orange hydroperoxide absorbance; note: potency is the fitted concentration of half-maximal effect; nearly all actives have a fitted effect of over 55% in size
Target sequence (P18054 whole entry, looked up): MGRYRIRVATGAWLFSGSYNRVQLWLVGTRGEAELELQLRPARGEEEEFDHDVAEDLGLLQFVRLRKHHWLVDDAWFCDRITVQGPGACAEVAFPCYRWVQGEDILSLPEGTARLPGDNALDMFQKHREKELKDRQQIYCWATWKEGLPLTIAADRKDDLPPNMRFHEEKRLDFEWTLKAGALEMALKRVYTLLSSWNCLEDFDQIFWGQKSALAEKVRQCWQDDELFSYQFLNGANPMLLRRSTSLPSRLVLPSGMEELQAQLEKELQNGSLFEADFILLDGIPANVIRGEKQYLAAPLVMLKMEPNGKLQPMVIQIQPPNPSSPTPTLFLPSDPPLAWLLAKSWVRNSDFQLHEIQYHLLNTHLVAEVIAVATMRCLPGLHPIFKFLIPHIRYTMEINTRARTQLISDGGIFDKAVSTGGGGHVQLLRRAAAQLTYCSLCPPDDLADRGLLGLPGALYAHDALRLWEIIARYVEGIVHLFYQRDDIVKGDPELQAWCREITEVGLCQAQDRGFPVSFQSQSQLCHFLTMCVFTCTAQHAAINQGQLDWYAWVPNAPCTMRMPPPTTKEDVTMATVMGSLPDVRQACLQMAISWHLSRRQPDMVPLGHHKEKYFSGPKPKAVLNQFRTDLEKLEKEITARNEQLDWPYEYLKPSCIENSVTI
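Purified human 12hLO (150 nM final) was preincubated with compounds for 15 min at room temperature in 25 mM Hepes pH 7.0, 0.01% Triton X-100, then reacted with 40 uM arachidonic acid for 30 min. Hydroperoxide was detected with ferrous iron/xylenol orange.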
HPGD inh: HPGD (human) dehydrogenase inhibition. P15428. purified HPGD, NADH fluorescence kinetic, PGE2 substrate. Potency, µM, for the others: at the top dose activity change, negative = inhibition, hits mostly inhibitors. hit rate 4.3% among 150,000; active = well fitted inhibition curve with a large enough effect, not every such curve was filed as active; inconclusive = small, poorly fitted or top-dose-only effect, or another doubt; inactive = no such curve, though single readings can be large or run the other way; note: potency is the fitted concentration of half-maximal effect
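NADH formation kinetics: reaction with 30 uM PGE2 and 1 mM NAD+ (final), 20 nM enzyme, Tris-HCl pH 8 with Tween 20, after 15 min compound preincubation at room temperature. Fluorescence change, last versus first of five reads.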
IMPase inh: membrane-permeable compound that blocks inositol monophosphatase. P97697. CHO-M1 cells, IP1 accumulation, HTRF TR-FRET ratio. inhibition (IP1 accumulation), % at 46.1 µM. 120,000 tested, under 10 active; active = well fitted curve in the direction sought with a large enough effect in the signal ratio, not every such curve was filed as active; inconclusive = small, poorly fitted or top-dose-only effect, or a change in a side signal; inactive = no such curve, though single readings can be large or run the other way; the % refers to the signal ratio;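 note: cells stimulated with carbachol in lithium chloride buffer; plate controls were DMSO basal wells for no effect and reference inhibitor wells for full effect; higher means more IMPase inhibition seen as more IP1 and lower FRET ratio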
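CHO-M1, 2000 cells/well, cultured 16–30 h; cpd up to 46 uM; carbachol (50 uM solution, stimulation buffer w/ 50 mM LiCl, pH 7.4), 30 min 37C; IP-One TR-FRET, 10 min RT; Ex 320/Em 665, 620; Hill-fit AC50.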
Active calls of the source: *; u = inconclusive; x = no result shown; [ ] = remark or other dose. In the library only some 11% were active in any assay of this set; here they are far more common. Unless noted, calls come from the whole dose curve; as a rule, active = well fitted curve in the direction sought with a large enough effect; inconclusive = small, poorly fitted or top-dose-only effect, or another doubt; inactive = no such curve, though single readings can be large; an effect the other way counts as inactive or inconclusive. Unless noted, % is set by controls: 0 for no effect and ±100 for the full control effect.

SMILES | ALDH1A1 inh | PNC assembly inh | IMPase Li inh | 12-hLO inh | HPGD inh | IMPase inh
Cc1ccc(-n2c(Cc3cccs3)nnc2SCC(=O)Nc2ccc(F)c(F)c2)cc1 | u | 21 | 2%[38.3 µM] | -11% | -5% | 1
CCOC(=O)c1c(/N=C/C2C(=O)CC(C)(C)CC2=O)sc2c1CCCC2 | 8.9µM* | x | 23% | x | x | x
CC1(C)CN=c2s/c(=C\c3ccc(Cl)cc3)c(=O)n2C1 | 2.2µM* | x | 4% | x | x | x
COc1ccc(-c2ccc(/C=C3/C(=N)N4C=CSC4=NC3=O)o2)c([N+](=O)[O-])c1 | 7% | u | 9% | -1% | u | -7
Cc1ccc(-c2csc3ncnc(OCC(=O)NC(=O)NCc4ccco4)c23)cc1 | u | -125* | 2%[38.3 µM] | -20% | u | -4
CCOc1ccc2nc(NC(=S)N(C)C)sc2c1 | 25µM* | 36 | 23%[38.3 µM] | -12% | 14µM* | 12
CCn1c(C(=O)N2CCc3ccccc3C2)cc2oc3ccccc3c21 | u | 2 | 31%[38.3 µM] | -8% | u | -6
Cc1cccc(-c2c3c(=O)n(C)c(=O)n(C)c3cn2CC2CCCO2)c1 (configuration not stated) | 20µM* | 19 | 0%[38.3 µM] | -6% | -21% | -2
O=C(Nc1ccc2nn(-c3ccccc3)nc2c1)c1ccc(-c2cccc(Cl)c2)o1 | x | x | x | x | x | -6
Cc1ccccc1Nc1oc(-c2ccccc2)nc1-c1ccccc1 | u | x | 26% | 2% | u | x
Clc1cc(Sc2ccc(Br)cc2)nnc1-c1ccccc1 | 1µM* | -13 | 18%[38.3 µM] | 0% | -21% | 4
Cc1ccc(-n2nnnc2SCCNS(=O)(=O)c2ccccc2)cc1C | 5µM* | u | 34%[38.3 µM] | -10% | -6% | 12
CCc1ccccc1NNC(=O)c1snnc1C | -5% | x | x | x | x | x
CCN1C(=O)C(CC(=O)Nc2ccc(OC)cc2)N(CCc2ccccc2)C1=S (configuration not stated) | 2µM* | x | 8% | x | x | x
C[C@@H](C(=O)Nc1ccc2ccccc2c1)[C@H]1C[C@]1(C)[C@H](NC(=O)c1cccnc1)c1ccccc1 | 11µM* | 48 | 16% | -6% | -5% | x
CCN1CCN(C(=O)Nc2cccc(C(F)(F)F)c2)CC1 | 2% | -123* | 26%[38.3 µM] | 1% | -2% | 13
Cc1nnc(SC2CC(=O)N(c3ccccc3)C2=O)s1 (configuration not stated) | 0.71µM* | -23 | 11% | -2% | 13µM* | 2
CC(C)C[C@@H](CC(=O)N[C@@H](CCC(=O)O)CC(=O)O)NC(=O)[C@@H]1CCCC[C@H]1NC(=O)C[C@H](CCCN)NC(=O)C[C@H](CO)NC(=O)[C@@H]1CCCC[C@H]1N | -3% | x | 3% | -2% | -2% | x
O=C(CCC1CCCCC1)Nc1ccccc1-c1ccccc1 | u | u | 13%[38.3 µM] | -4% | -16% | -4
CC1CCC(NC(=S)NCCN(C)C)CC1 (configuration not stated) | 1.6µM* | x | 12% | x | x | x
CN(C)c1ccc(C2(c3ccc(N(C)C)cc3)OC(=O)c3cc(N(C)C)ccc32)cc1 | u | x | 8% | -1% | u | x
CC(=O)c1ccc(NC2=C(N3CCOCC3)C(=O)c3ccccc3C2=O)cc1 | u | 17 | 32%[38.3 µM] | -12% | -1% | u
O=C(O)/C=C/C(=O)Nc1ccc2nccnc2c1 | u | x | 0% | x | x | x
Cc1ccc(N2CN=c3s/c(=C\c4cccnc4)c(=O)n3C2)cc1 | 17% | 9 | -11%[38.3 µM] | 0% | -21% | -4
Cc1cccc(C)c1-n1c(C)cc(/C=N\Nc2ccc([N+](=O)[O-])cn2)c1C | 10µM* | 3 | 50%[38.3 µM] | -19% | -20% | 5
CC(C)(Oc1ccc(Cl)cc1)C(=O)OCn1nnc2ccccc2c1=O | 5µM* | u | 65%[38.3 µM] | -12% | u | 5
